# Source: publication PMC11006913
# Where a chain is given by its changes, count along the chain named.
# Tests used:
# Experiment in all cases: PBM; 200 nM protein, PBS
# Conditions in all cases: dsDNA, one strand shown
# SIX6 [1] = biological target: T1, SIX6 (Homo sapiens, UniProt O95475 114-200, L167I)
# T1 sequence: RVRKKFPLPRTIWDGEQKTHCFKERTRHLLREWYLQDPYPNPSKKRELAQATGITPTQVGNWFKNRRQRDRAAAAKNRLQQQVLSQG
# SIX6 [2] = biological target: T2, SIX6 (Homo sapiens, UniProt O95475 114-200, L143V)
# T2 sequence: T1 sequence with L30V, I54L
# SIX6 [3] = biological target: T3, SIX6 (Homo sapiens, UniProt O95475 114-200, H141N)
# T3 sequence: T1 sequence with H28N, I54L
# SIX6 [4] = biological target: T4, SIX6 (Homo sapiens, UniProt O95475 114-200, T165P)
# T4 sequence: T1 sequence with T52P, I54L
# SIX6 [5] = biological target: T5, SIX6 (Homo sapiens, UniProt O95475 114-200, L167M)
# T5 sequence: T1 sequence with I54M
# SIX6 [6] = biological target: T6, SIX6 (Homo sapiens, UniProt O95475 114-200, L143M)
# T6 sequence: T1 sequence with L30M, I54L
# SIX6 [7] = biological target: T7, SIX6 (Homo sapiens, UniProt O95475 114-200, L143I)
# T7 sequence: T1 sequence with L30I, I54L
# SIX6 [8] = biological target: T8, SIX6 (Homo sapiens, UniProt O95475 114-200, T165G)
# T8 sequence: T1 sequence with T52G, I54L
# SIX6 [9] = biological target: T9, SIX6 (Homo sapiens, UniProt O95475 114-200, T139Q)
# T9 sequence: T1 sequence with T26Q, I54L
# SIX6 [10] = biological target: T10, SIX6 (Homo sapiens, UniProt O95475 114-200, T165A)
# T10 sequence: T1 sequence with T52A, I54L
# SIX6 [11] = biological target: T11, SIX6 (Homo sapiens, UniProt O95475 114-200, L167V)
# T11 sequence: T1 sequence with I54V
# SIX6 [12] = biological target: T12, SIX6 (Homo sapiens, UniProt O95475 114-200)
# T12 sequence: T1 sequence with I54L
# SIX6 [13] = biological target: T13, SIX6 (Homo sapiens, UniProt O95475 114-200, T165I)
# T13 sequence: T1 sequence with T52I, I54L
Sequence,binding signal (SIX6 [1]),binding signal (SIX6 [2]),binding signal (SIX6 [3]),binding signal (SIX6 [4]),binding signal (SIX6 [5]),binding signal (SIX6 [6]),binding signal (SIX6 [7]),binding signal (SIX6 [8]),binding signal (SIX6 [9]),binding signal (SIX6 [10]),binding signal (SIX6 [11]),binding signal (SIX6 [12]),binding signal (SIX6 [13])
ATGGCCCG,"8.97 upbm affinity estimate (log intensity, higher = more binding, comparable within an allelic series)","8.9 upbm affinity estimate (log intensity, higher = more binding, comparable within an allelic series)","9.08 upbm affinity estimate (log intensity, higher = more binding, comparable within an allelic series)","9.03 upbm affinity estimate (log intensity, higher = more binding, comparable within an allelic series)","9 upbm affinity estimate (log intensity, higher = more binding, comparable within an allelic series)","8.97 upbm affinity estimate (log intensity, higher = more binding, comparable within an allelic series)","8.99 upbm affinity estimate (log intensity, higher = more binding, comparable within an allelic series)","9.03 upbm affinity estimate (log intensity, higher = more binding, comparable within an allelic series)","9.09 upbm affinity estimate (log intensity, higher = more binding, comparable within an allelic series)","8.99 upbm affinity estimate (log intensity, higher = more binding, comparable within an allelic series)","8.99 upbm affinity estimate (log intensity, higher = more binding, comparable within an allelic series)","9 upbm affinity estimate (log intensity, higher = more binding, comparable within an allelic series)","9.05 upbm affinity estimate (log intensity, higher = more binding, comparable within an allelic series)"
CGCACTCC,"8.92 upbm affinity estimate (log intensity, higher = more binding, comparable within an allelic series)","8.98 upbm affinity estimate (log intensity, higher = more binding, comparable within an allelic series)","8.96 upbm affinity estimate (log intensity, higher = more binding, comparable within an allelic series)","9.15 upbm affinity estimate (log intensity, higher = more binding, comparable within an allelic series)","8.96 upbm affinity estimate (log intensity, higher = more binding, comparable within an allelic series)","8.9 upbm affinity estimate (log intensity, higher = more binding, comparable within an allelic series)","9.01 upbm affinity estimate (log intensity, higher = more binding, comparable within an allelic series)","9.09 upbm affinity estimate (log intensity, higher = more binding, comparable within an allelic series)","9 upbm affinity estimate (log intensity, higher = more binding, comparable within an allelic series)","9.06 upbm affinity estimate (log intensity, higher = more binding, comparable within an allelic series)","8.95 upbm affinity estimate (log intensity, higher = more binding, comparable within an allelic series)","9.04 upbm affinity estimate (log intensity, higher = more binding, comparable within an allelic series)","8.97 upbm affinity estimate (log intensity, higher = more binding, comparable within an allelic series)"
ATATCATC,"11.3 upbm affinity estimate (log intensity, higher = more binding, comparable within an allelic series)","10.5 upbm affinity estimate (log intensity, higher = more binding, comparable within an allelic series)","11.2 upbm affinity estimate (log intensity, higher = more binding, comparable within an allelic series)","10 upbm affinity estimate (log intensity, higher = more binding, comparable within an allelic series)","10.8 upbm affinity estimate (log intensity, higher = more binding, comparable within an allelic series)","11.1 upbm affinity estimate (log intensity, higher = more binding, comparable within an allelic series)","10.5 upbm affinity estimate (log intensity, higher = more binding, comparable within an allelic series)","11.3 upbm affinity estimate (log intensity, higher = more binding, comparable within an allelic series)","11.3 upbm affinity estimate (log intensity, higher = more binding, comparable within an allelic series)","11.2 upbm affinity estimate (log intensity, higher = more binding, comparable within an allelic series)","11 upbm affinity estimate (log intensity, higher = more binding, comparable within an allelic series)","11.1 upbm affinity estimate (log intensity, higher = more binding, comparable within an allelic series)","11.1 upbm affinity estimate (log intensity, higher = more binding, comparable within an allelic series)"
AGTTCGGG,"8.99 upbm affinity estimate (log intensity, higher = more binding, comparable within an allelic series)","9 upbm affinity estimate (log intensity, higher = more binding, comparable within an allelic series)","8.96 upbm affinity estimate (log intensity, higher = more binding, comparable within an allelic series)","9.14 upbm affinity estimate (log intensity, higher = more binding, comparable within an allelic series)","9.03 upbm affinity estimate (log intensity, higher = more binding, comparable within an allelic series)","9.18 upbm affinity estimate (log intensity, higher = more binding, comparable within an allelic series)","9.05 upbm affinity estimate (log intensity, higher = more binding, comparable within an allelic series)","9.12 upbm affinity estimate (log intensity, higher = more binding, comparable within an allelic series)","9.14 upbm affinity estimate (log intensity, higher = more binding, comparable within an allelic series)","8.95 upbm affinity estimate (log intensity, higher = more binding, comparable within an allelic series)","8.74 upbm affinity estimate (log intensity, higher = more binding, comparable within an allelic series)","9.05 upbm affinity estimate (log intensity, higher = more binding, comparable within an allelic series)","8.91 upbm affinity estimate (log intensity, higher = more binding, comparable within an allelic series)"
CATGATAC,"11.2 upbm affinity estimate (log intensity, higher = more binding, comparable within an allelic series)","10.3 upbm affinity estimate (log intensity, higher = more binding, comparable within an allelic series)","11.2 upbm affinity estimate (log intensity, higher = more binding, comparable within an allelic series)","9.82 upbm affinity estimate (log intensity, higher = more binding, comparable within an allelic series)","10.7 upbm affinity estimate (log intensity, higher = more binding, comparable within an allelic series)","10.9 upbm affinity estimate (log intensity, higher = more binding, comparable within an allelic series)","10.4 upbm affinity estimate (log intensity, higher = more binding, comparable within an allelic series)","11.3 upbm affinity estimate (log intensity, higher = more binding, comparable within an allelic series)","11.2 upbm affinity estimate (log intensity, higher = more binding, comparable within an allelic series)","11.1 upbm affinity estimate (log intensity, higher = more binding, comparable within an allelic series)","11 upbm affinity estimate (log intensity, higher = more binding, comparable within an allelic series)","11 upbm affinity estimate (log intensity, higher = more binding, comparable within an allelic series)","10.9 upbm affinity estimate (log intensity, higher = more binding, comparable within an allelic series)"
ATGGCCGC,"8.86 upbm affinity estimate (log intensity, higher = more binding, comparable within an allelic series)","8.81 upbm affinity estimate (log intensity, higher = more binding, comparable within an allelic series)","8.75 upbm affinity estimate (log intensity, higher = more binding, comparable within an allelic series)","8.94 upbm affinity estimate (log intensity, higher = more binding, comparable within an allelic series)","8.89 upbm affinity estimate (log intensity, higher = more binding, comparable within an allelic series)","8.74 upbm affinity estimate (log intensity, higher = more binding, comparable within an allelic series)","8.82 upbm affinity estimate (log intensity, higher = more binding, comparable within an allelic series)","8.77 upbm affinity estimate (log intensity, higher = more binding, comparable within an allelic series)","8.7 upbm affinity estimate (log intensity, higher = more binding, comparable within an allelic series)","8.69 upbm affinity estimate (log intensity, higher = more binding, comparable within an allelic series)","8.93 upbm affinity estimate (log intensity, higher = more binding, comparable within an allelic series)","8.75 upbm affinity estimate (log intensity, higher = more binding, comparable within an allelic series)","8.83 upbm affinity estimate (log intensity, higher = more binding, comparable within an allelic series)"
AGTATATC,"11 upbm affinity estimate (log intensity, higher = more binding, comparable within an allelic series)","10.3 upbm affinity estimate (log intensity, higher = more binding, comparable within an allelic series)","10.9 upbm affinity estimate (log intensity, higher = more binding, comparable within an allelic series)","9.93 upbm affinity estimate (log intensity, higher = more binding, comparable within an allelic series)","10.8 upbm affinity estimate (log intensity, higher = more binding, comparable within an allelic series)","10.9 upbm affinity estimate (log intensity, higher = more binding, comparable within an allelic series)","10.3 upbm affinity estimate (log intensity, higher = more binding, comparable within an allelic series)","10.9 upbm affinity estimate (log intensity, higher = more binding, comparable within an allelic series)","11 upbm affinity estimate (log intensity, higher = more binding, comparable within an allelic series)","10.8 upbm affinity estimate (log intensity, higher = more binding, comparable within an allelic series)","10.7 upbm affinity estimate (log intensity, higher = more binding, comparable within an allelic series)","10.8 upbm affinity estimate (log intensity, higher = more binding, comparable within an allelic series)","10.9 upbm affinity estimate (log intensity, higher = more binding, comparable within an allelic series)"
GTATCAAA,"11.4 upbm affinity estimate (log intensity, higher = more binding, comparable within an allelic series)","10.5 upbm affinity estimate (log intensity, higher = more binding, comparable within an allelic series)","11.4 upbm affinity estimate (log intensity, higher = more binding, comparable within an allelic series)","9.91 upbm affinity estimate (log intensity, higher = more binding, comparable within an allelic series)","10.8 upbm affinity estimate (log intensity, higher = more binding, comparable within an allelic series)","11.2 upbm affinity estimate (log intensity, higher = more binding, comparable within an allelic series)","10.4 upbm affinity estimate (log intensity, higher = more binding, comparable within an allelic series)","11.3 upbm affinity estimate (log intensity, higher = more binding, comparable within an allelic series)","11.2 upbm affinity estimate (log intensity, higher = more binding, comparable within an allelic series)","11.4 upbm affinity estimate (log intensity, higher = more binding, comparable within an allelic series)","11.2 upbm affinity estimate (log intensity, higher = more binding, comparable within an allelic series)","11.2 upbm affinity estimate (log intensity, higher = more binding, comparable within an allelic series)","11.2 upbm affinity estimate (log intensity, higher = more binding, comparable within an allelic series)"
CGCAACCG,"9.24 upbm affinity estimate (log intensity, higher = more binding, comparable within an allelic series)","9.05 upbm affinity estimate (log intensity, higher = more binding, comparable within an allelic series)","9.23 upbm affinity estimate (log intensity, higher = more binding, comparable within an allelic series)","9.03 upbm affinity estimate (log intensity, higher = more binding, comparable within an allelic series)","9.16 upbm affinity estimate (log intensity, higher = more binding, comparable within an allelic series)","9.07 upbm affinity estimate (log intensity, higher = more binding, comparable within an allelic series)","9.2 upbm affinity estimate (log intensity, higher = more binding, comparable within an allelic series)","9.18 upbm affinity estimate (log intensity, higher = more binding, comparable within an allelic series)","9.31 upbm affinity estimate (log intensity, higher = more binding, comparable within an allelic series)","9.14 upbm affinity estimate (log intensity, higher = more binding, comparable within an allelic series)","9.12 upbm affinity estimate (log intensity, higher = more binding, comparable within an allelic series)","9.2 upbm affinity estimate (log intensity, higher = more binding, comparable within an allelic series)","9.15 upbm affinity estimate (log intensity, higher = more binding, comparable within an allelic series)"
